# Assay outcomes from PubChem BioAssay.
# Dicer inh = blocks human Dicer maturation of pre-miR-21 | cat-ELCCA pre-miR-21 Dicer processing, chemiluminescence; active compounds read high | z-score at 25 µM | 47,000 tested, 6% active | AID 1347074; in the data active = z-score above about 3, passing the limit was not always enough;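 also: plate controls were vehicle for no effect and no enzyme for full effect; higher signal means more uncleaved substrate so more Dicer inhibition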
# Target sequence (Q9UPY3 whole entry, looked up): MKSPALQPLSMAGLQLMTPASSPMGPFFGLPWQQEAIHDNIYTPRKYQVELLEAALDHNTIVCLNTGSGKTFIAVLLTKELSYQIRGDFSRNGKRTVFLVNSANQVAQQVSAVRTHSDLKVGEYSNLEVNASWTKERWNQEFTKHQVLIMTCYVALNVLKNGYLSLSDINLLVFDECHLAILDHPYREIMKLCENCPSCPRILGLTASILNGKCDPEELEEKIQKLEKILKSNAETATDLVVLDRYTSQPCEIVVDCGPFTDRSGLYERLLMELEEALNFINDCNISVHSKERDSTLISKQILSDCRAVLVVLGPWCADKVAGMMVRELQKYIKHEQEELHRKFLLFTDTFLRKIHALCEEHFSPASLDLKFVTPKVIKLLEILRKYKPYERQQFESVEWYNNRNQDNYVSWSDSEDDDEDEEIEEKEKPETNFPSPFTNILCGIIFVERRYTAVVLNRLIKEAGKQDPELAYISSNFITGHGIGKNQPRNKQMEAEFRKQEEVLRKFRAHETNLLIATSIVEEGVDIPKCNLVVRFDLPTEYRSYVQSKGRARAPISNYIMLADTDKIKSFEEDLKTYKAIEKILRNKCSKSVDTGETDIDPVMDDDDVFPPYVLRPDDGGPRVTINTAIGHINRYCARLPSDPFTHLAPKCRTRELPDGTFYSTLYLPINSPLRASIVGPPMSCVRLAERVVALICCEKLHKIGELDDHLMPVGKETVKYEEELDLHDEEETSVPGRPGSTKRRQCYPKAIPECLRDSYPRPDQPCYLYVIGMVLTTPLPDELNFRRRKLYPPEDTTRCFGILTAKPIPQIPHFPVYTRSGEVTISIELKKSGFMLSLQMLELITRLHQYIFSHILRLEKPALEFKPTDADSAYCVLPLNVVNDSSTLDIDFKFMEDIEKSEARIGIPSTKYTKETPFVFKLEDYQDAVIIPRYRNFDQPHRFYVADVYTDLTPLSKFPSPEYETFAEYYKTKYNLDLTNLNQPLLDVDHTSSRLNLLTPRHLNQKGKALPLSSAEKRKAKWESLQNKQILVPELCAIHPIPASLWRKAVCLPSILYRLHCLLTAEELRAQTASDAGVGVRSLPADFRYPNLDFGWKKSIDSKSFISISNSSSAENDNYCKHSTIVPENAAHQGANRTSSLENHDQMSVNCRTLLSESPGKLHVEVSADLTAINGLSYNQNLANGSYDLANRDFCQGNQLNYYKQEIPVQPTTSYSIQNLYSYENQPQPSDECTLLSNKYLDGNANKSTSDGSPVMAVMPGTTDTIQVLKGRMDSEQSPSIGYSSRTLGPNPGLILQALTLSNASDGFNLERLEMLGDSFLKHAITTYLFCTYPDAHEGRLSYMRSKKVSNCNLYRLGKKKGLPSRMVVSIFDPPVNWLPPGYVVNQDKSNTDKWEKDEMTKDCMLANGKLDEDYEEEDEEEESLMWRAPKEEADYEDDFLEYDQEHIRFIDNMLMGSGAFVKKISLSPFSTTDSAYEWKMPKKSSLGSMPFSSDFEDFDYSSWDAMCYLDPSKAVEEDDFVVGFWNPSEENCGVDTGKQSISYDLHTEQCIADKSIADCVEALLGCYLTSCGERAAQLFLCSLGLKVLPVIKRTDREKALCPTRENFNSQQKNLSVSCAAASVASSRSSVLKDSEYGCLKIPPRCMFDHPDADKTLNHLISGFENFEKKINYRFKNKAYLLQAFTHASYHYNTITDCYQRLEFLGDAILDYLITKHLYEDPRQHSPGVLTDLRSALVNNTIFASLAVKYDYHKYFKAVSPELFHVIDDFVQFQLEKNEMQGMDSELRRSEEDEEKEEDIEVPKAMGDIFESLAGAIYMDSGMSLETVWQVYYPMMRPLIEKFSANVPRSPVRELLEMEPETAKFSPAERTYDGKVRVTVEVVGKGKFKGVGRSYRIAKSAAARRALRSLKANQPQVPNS
# * marks the source's active call; other numbers are inactive results. The entries come from a sample that favours hits as a whole.
SMILES,Dicer inh
CC1CCN(C2=CC(=O)OC23CCCCC3)CC1,-0.14
CCS(=O)(=O)n1nc(-c2ccc(Cl)cc2)nc1SC,2.7
Cn1c(=O)c2c(nc(NCCCO)n2Cc2ccc(Br)cc2)n(C)c1=O,2.1
COC(=O)c1c(NC(=O)c2ccc(OC)c(OC)c2)sc2c1CCC2,1.5
CCCN(C(=O)CC#N)C(=O)Nc1ccccc1C,0
Cc1sc2c(c1C)C(=O)/C(=C\Nc1ccc(Cl)cc1)S(=O)(=O)N2C,0.01
Cn1nccc1NC(=O)c1ccc(F)cc1,-0.53
CSc1ncc(S(=O)(=O)Cc2cccs2)c(N)n1,0.02
CCc1nc2nc(C)c(Cc3cccc(Cl)c3)c(=O)n2[nH]1,273
O=C(c1sc2ccccc2c1Cl)N1CCOCC1,0.17
COc1ccc(C2Nn3c(C)nnc3SC2C(=O)N2CCCC2)cc1Br (centres undefined),-0.93
Nc1ccc(Oc2ccc(F)cc2F)nc1,-0.45
CN1C(=O)C(O)(CC(=O)c2ccc(C3CCCCC3)cc2)c2ccccc21 (centres undefined),0.77
CCOC(=O)C(NC(C)=O)(Nc1cccc(C)c1)C(F)(F)F (centres undefined),0.06
CC1CCN(C(=O)N2c3ccccc3Sc3ccccc32)CC1,-0.44
CC(C)Oc1ccc(C2Nc3ccccc3NC3=C2C(=O)CC(C)(C)C3)cc1 (centres undefined),-1.9
COc1ccc(CN2CCN(Cc3ccc4c(c3)OCO4)CC2)c2ccccc12,-0.76
NNC(=O)Cn1nnc(-c2ccccc2C(F)(F)F)n1,0.88
O=C(NCc1ccc(S(=O)(=O)Nc2ccc3c(c2)OCCO3)s1)c1ccccc1,3.2*
O=S(=O)(/N=C(\NNC(=S)Nc1cccc(F)c1)N1CCCC1)c1ccccc1,-0.29
Cc1nn(CO)c(C)c1Sc1ccc(Br)cc1,-1.4
Cc1cc(C)c2ccc(C3C(=O)c4ccc(O)cc4C3=O)nc2c1 (centres undefined),3.1*
CCOC(=O)C1CCN(S(=O)(=O)c2ccc3oc4ccccc4c3c2)CC1,-0.96
CCOC(=O)c1c(NC(=S)Nc2ccccc2)sc2c1CCCC2,-0.38
COc1ccc(Cc2noc(N)n2)cc1,-1.2
SMILES,Dicer inh
CCN(CC)CCCNc1ncnc2ccccc12,-0.08
Cc1ccc(S(=O)(=O)N2C=Cc3ccccc3C2C#N)cc1 (centres undefined),-1.5
COc1cc(C=Nc2ccc(C)c(NC(C)=O)c2)cc(OC)c1OC,-1.6
CN(C)S(=O)(=O)c1ccccc1[N+](=O)[O-],0.06
C=CCN1C(=O)C(O)(CC(=O)c2ccccc2)c2ccccc21 (centres undefined),-0.1
N#Cc1ccc(CN=C(N)N=C(N)N)cc1,17
O=C(OCc1nc2ccccc2s1)c1ccc([N+](=O)[O-])o1,-0.88
O=C(O)CCSC(CC(=O)c1ccccc1)c1ccc(Cl)cc1 (centres undefined),-0.27
Cc1cc(NS(=O)(=O)N2CCC(C)CC2)no1,-1.4
CCOC(=O)c1c(NCc2cc(OC)ccc2O)sc2c1CCC2,4.1*
CCCCCOC(=O)C1=C(C)NC2=C(C(=O)CC(C)(C)C2)C1c1ccc2c(c1)OCO2 (centres undefined),-1.1
N#Cc1c(-c2ccc(F)cc2)c2c([nH]c1=O)-c1ccccc1CC2,0.96
Cc1ccc(Cl)c(OCC(O)Cn2cnc3ccccc32)c1 (centres undefined),0.51
Cn1c(=O)c2c(nc(OCc3ccc4c(c3)OCO4)n2Cc2ccc(Cl)cc2)n(C)c1=O,0.35
COc1cccc(N2CC(=O)N(NC(=O)NC3CCCCC3)CC2=O)c1,2.8
CSc1ncc2c(n1)CC(C)(C)C/C2=N\OC(=O)c1ccccc1Cl,-0.53
O=C(NNC(=S)Nc1ccc(F)cc1)c1ccccc1Cl,4.7*
O=C(NC1CCCC1)C1c2ccccc2Oc2ccccc21,4.3*
CSc1n[nH]c(-c2ccc(C(C)(C)C)cc2)n1,0.85
CCOc1ccc2c(c1)C(C)=CC(C)(C)N2C(=O)Nc1ccc(F)cc1,0.91
COc1ccc(C(=O)Oc2ccc3c(c2)C(C)=CC(C)(C)N3)cc1OC,-0.52
CCCN(CCC)C(=O)C1Sc2nnc(-c3ccccc3)n2NC1c1ccccc1 (centres undefined),-0.05
CCOC(=O)C1=NN(c2ccc(C)cc2)/C(=C/C2=NCCc3cc(OC)c(OC)cc32)S1,4.4*
CCc1sc(NC2=NS(=O)(=O)c3ccccc32)nc1-c1ccccc1,-0.27
Oc1ccccc1C1=NN2C(C1)c1ccccc1OC2c1cccnc1 (centres undefined),12*
SMILES,Dicer inh
CCOC(=O)Nc1ccc(C(F)(F)F)cc1Cl,-0.8
COc1ccc(NC(=O)CSc2nc(-c3cccs3)cc(C(F)(F)F)n2)cc1,-1.8
CCCCc1c(O)nc(SCCN(C)C)n(-c2ccccc2)c1=O,0.39
COc1ccc(C2Oc3ccccc3C3CC(c4cccnc4)=NN32)cc1 (centres undefined),1.9
CCCN1C(=O)C(O)(CC(=O)c2c(C)n[nH]c2C)c2cc(Br)ccc21 (centres undefined),3.2*
Cn1c(SCC(=O)Nc2ccc(F)c(Cl)c2)nnc1-c1cncc(C#Cc2ccccc2)c1,-1.8
CCOC(=O)N1CCc2c(sc(NC(=O)CN3CCc4ccccc43)c2C#N)C1,5.3*
FC(F)(F)c1csc(Nc2ccc(Cl)c(Cl)c2)n1,0.44
CCOc1ccc(C2C(C(=O)OC(C)C)=C(C)NC3=C2C(=O)CC(c2ccc(OC)cc2)C3)cc1 (centres undefined),0.91
COc1ccc(NC(=S)NC(C)(C)C)c([N+](=O)[O-])c1,-0.47
CN(C)/C=C1\SCc2ccccc2C1=O,-1.5
CCOC(=O)c1sc2nc(C)cc(C)c2c1N(C(C)=O)C(C)=O,3.4*
O=C(O)c1ccccc1C(=O)c1ccc(-c2ccccc2)cc1,-0.68
CC(=O)/C(N=Nc1ccc(C)cc1[N+](=O)[O-])=C(\C)O,3.2*
CCOC(=O)c1sc(SCc2ccccc2)c2c1CC(c1ccc(C)cc1)CC2O (centres undefined),1.4
CC1=C(C(N)=O)C(c2ccc(O)cc2)n2nnnc2N1 (centres undefined),-0.08
C(=N\Nc1nc2ccccc2s1)/c1ccco1,3.8*
C=CC(C)Sc1nc(C)c(Cc2ccc(F)cc2)c(=O)[nH]1 (centres undefined),-0.66
c1ccc2c(c1)NC(c1ccc3c(c1)CCO3)n1cccc1-2 (centres undefined),3.4*
Cc1ccsc1/C=C/c1noc(-c2ccccc2O)n1,3.3*
O=C(c1ccco1)N(c1cc2sc(=O)oc2c2ccccc12)S(=O)(=O)c1ccc(F)cc1,0.98
O=C1CSc2ccc(C(F)(F)F)cc2N1,-1
CCOC(=O)c1c(-c2ccccc2)c2oc3ccccc3c2[nH]c1=O,3.1*
O=c1c(N2CCCCC2)c(N2CCCCC2)c1=O,7.3*
O=[N+]([O-])c1ccc(C2N(Cc3ccccc3)CCC3CCCCN32)cc1 (centres undefined),-0.85
Cc1cc(C)nc(SCc2ccccc2)n1,-0.98
COc1cc2c(cc1OC)C(C)N(C(=O)c1ccc(Cl)cc1Cl)CC2 (centres undefined),-0.71
COc1ccc(C(=O)Oc2cccc3cccnc23)cc1OC,2.1
O=C(NNc1ncccc1C(F)(F)F)c1c(F)cccc1F,0.15
CCOc1cc(C)c(Cl)cc1S(=O)(=O)n1ccnc1C,0.1
